# Compounds with a hit are over-represented: about 2.8% of the library has one in this group of screens.
# GALC G270D act – A Novel Cell-Based Assay to Identify Small Molecules for B -Galactocerebrosidase; 145M-Twi-hGALC-G270D cells (Twitcher mouse brain line with human GALC G270D), HMU-beta-Gal fluorescence, 48 h; Potency, µM (doses to about 57.5 µM), usual class: activators; actives 0.1% (n = 45,000); P54803; AID 1159614, 2016; further: potency means the concentration at half of the fitted maximal effect; 0% is about no effect; nearly all actives have a fitted effect of over 65% in size
# Target sequence (P54803 whole entry G286D): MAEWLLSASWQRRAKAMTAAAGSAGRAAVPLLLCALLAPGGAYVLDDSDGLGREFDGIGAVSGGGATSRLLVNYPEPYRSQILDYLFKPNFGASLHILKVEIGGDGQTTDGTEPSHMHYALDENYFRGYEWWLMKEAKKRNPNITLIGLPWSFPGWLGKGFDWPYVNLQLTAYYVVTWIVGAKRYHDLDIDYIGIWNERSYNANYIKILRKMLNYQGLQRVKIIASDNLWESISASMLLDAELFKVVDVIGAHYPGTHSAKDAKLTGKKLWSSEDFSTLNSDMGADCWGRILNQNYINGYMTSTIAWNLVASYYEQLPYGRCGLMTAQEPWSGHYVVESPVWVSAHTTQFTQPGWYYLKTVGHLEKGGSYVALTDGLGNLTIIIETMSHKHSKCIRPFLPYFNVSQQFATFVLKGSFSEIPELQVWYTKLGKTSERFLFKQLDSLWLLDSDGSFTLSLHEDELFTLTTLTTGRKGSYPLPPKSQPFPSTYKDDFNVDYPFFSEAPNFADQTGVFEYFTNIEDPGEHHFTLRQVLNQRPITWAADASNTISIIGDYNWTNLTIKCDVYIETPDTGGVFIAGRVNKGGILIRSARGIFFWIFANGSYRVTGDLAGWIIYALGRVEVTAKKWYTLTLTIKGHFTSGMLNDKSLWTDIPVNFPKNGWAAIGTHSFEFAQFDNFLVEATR
#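 Fluorogenic HMU-b-Gal hydrolysis (0.1 mM final, pH 5.2 citrate-phosphate with 1 mg/mL sodium taurocholate; carbonate stop buffer) measures mutant GALC activity after compound treatment of live 145M-Twi Twitcher brain cells stably carrying human GALC-G270D, with wild-type GALC line alongside; activation sought.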
# DRV1 agonist – qHTS for Agonists of Human Resolvin D1 Receptor DRV1; Probable G-protein coupled receptor 32 (Homo sapiens), O75388; CHO-K1 GPR32 beta-arrestin PathHunter luminescence, 90 min; zero percent set by DMSO-only wells; activation, % at 76.9 µM; actives 2.5% (n = 48,000);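 active means activation of at least 60% and not above a set upper limit, about 1 call in 100 departs from these limits; inconclusive means activation of 40% to 60%, or above that upper limit; inactive means activation under 40%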; further: 0% is about no effect
#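 Agonism was scored by beta-Gal fragment complementation (chemiluminescent read, 1 h detection at ambient temperature) reporting beta-arrestin binding to GPR32 in engineered CHO-K1 cells. Compound treatment lasted 90 min at 37 C, normalized to a DMSO basal control.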
# FH mod – Identification of activators of human fumarate hydratase by quantitative high-throughput screening; Fumarate hydratase, mitochondrial (Homo sapiens), P07954; FH coupled MDH/diaphorase resazurin fluorescence, 15 min; Potency, µM (highest dose often 79.9 µM), without a hit: at the highest dose activity change, negative = inhibition, actives largely listed as inhibitors; actives 0.22% (n = 54,000); AID 1347055, 2019; further: potency means the concentration at half of the fitted maximal effect; on the % scale 0 is the no-effect control and ±100 the full control effect; the screen sought activators but most active calls are inhibition curves; nearly all actives have a fitted effect of over 45% in size
# B2AR arrestin ag – qHTS assay of beta-arrestin-biased ligands of beta2-adrenergic receptor: NCGC Sytravon Library Screen; 44,000 tested, under 10 active; Beta-2 adrenergic receptor (Homo sapiens), P07550; HTLA Tango cells, beta-arrestin recruitment, luciferase luminescence, 18 h; Potency, µM (doses to about 46.1 µM), most hits filed as activators;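 further: potency means the concentration at half of the fitted maximal effect; 0% = DMSO and full agonism = EC100 isoproterenol or metaproterenol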
#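 Tango cells expressing recombinant beta2-AR and beta-arrestin were treated with compounds (up to 46 microM titration) in DMEM with 1% FBS for 18 hr at 37 degrees C. Beta-arrestin recruitment drove tTA-dependent luciferase, read by luminescence; curves were fitted and classed.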
# * hit, by the source's call; i = inactive; u = inconclusive; x = no result given; ! = a repeat was not active; [ ] = dose if it differs, or a comment. Unless noted, the call rests on the fitted dose curve; in most records, active means well fitted curve in the direction sought with a large enough effect; inconclusive means small, poorly fitted or top-dose-only effect, or another doubt; inactive means no such curve, though single readings can be large; an effect the other way counts as inactive or inconclusive.
SMILES,GALC G270D act,DRV1 agonist,FH mod,B2AR arrestin ag
O=C(NCCCN1CCN(c2ccc(F)cc2)CC1)c1cc2c(s1)-c1ccccc1OC2,i,80.4*,u,i
C=C1C[C@]23C[C@H]1CC[C@H]2C1=C[C@H]2OC(=O)[C@@](C)([C@H]1[C@@H]3C(=O)O)[C@H]2O,x,x,3.6%[53.3 µM],x
CC1(C)CCC[C@@]2(C)C1[C@H](OC(=O)/C=C/C=C/C(=O)O)C=C1COC(=O)[C@@]12O (stereo partly drawn),x,x,3.1%[53.3 µM],x
COc1cc2nc(Nc3ccc(C)c(C)c3)nc(N)c2cc1OC,i,82.9*,-14.7%,i
COc1ccccc1NC(=O)CN1C(=O)CCSc2ccccc21,i,-6.8,-37.3%,i
CC(=O)Nc1ccc(-c2nnc(SCC(=O)c3ccc([N+](=O)[O-])cc3)o2)cc1,i,64.0*,-10.1%,i
COc1cc(N)c(Cl)cc1C(=O)OCCN1CCCCC1,x,-4.2,1.2%[53.3 µM],x
COc1ccc2c(C)c(CCC(=O)NCCc3ccc(OC)c(OC)c3)c(=O)oc2c1,x,68.2*,x,i
Cc1ccc(CSc2nc3ccc(NC(=O)CC(C)C)cc3s2)cc1,i,33.4,0.9%,i
CCc1ccc(NS(=O)(=O)c2ccc3[nH]cc(C(=O)NC4CCCC4)c(=O)c3c2)cc1,i,u,u,i
CC(C)CC(=O)OC[C@H]1O[C@@](COC(=O)CC(C)C)(O[C@H]2O[C@H](CO)[C@@H](O)[C@H](O)[C@H]2O)[C@@H](OC(=O)CC(C)C)[C@@H]1OC(=O)CC(C)C,x,x,-3.0%[20.6 µM],x
C=Cc1ccc(Cn2c(C(=O)O)c(CNCc3cccs3)c3ccc(C)cc32)cc1,i,96.3*,u,i
O=S(=O)(Nc1nc2n(n1)C(c1ccc(F)cc1)C=C(c1ccc(Cl)cc1)N2)c1ccccc1 (stereo not drawn),i,94.8*,-7.3%,i
CCC(O)C(C)C1CCC(C(C)C(=O)O)O1 (stereo not drawn),x,x,0.7%,x
COc1cc(N)c(Cl)cc1C(=O)NC1CCN(CCCOc2ccc(F)cc2)CC1OC (stereo not drawn),i,63.8*,-0.9%[53.3 µM],x
O=C(CCCN1C(=O)C(c2ccccc2)Oc2cccnc21)Nc1ccccc1C(F)(F)F (stereo not drawn),i,-6.7,-25.1%,i
C/C=C1/CC2C(=O)Nc3cc(O)c(OC)cc3C(=O)N2C1 (stereo not drawn),x,x,0.4%[53.3 µM],x
O=C(Nc1cccc(-c2cn3cccnc3n2)c1)c1cc(Br)ccc1Cl,i,82.8*,-1.4%,i
CN(C(=O)Nc1cn(C)c(=O)c2ccccc12)c1ccccc1,i,-59.9,35.5µM*[activator],i
CCCCOc1ccc(CC/C=C2\SC(=O)N(CCN)C2=O)cc1,x,x,3.2%,x
Cc1ccc(Nc2nc(N)nc(CSc3nc4ccccc4s3)n2)cc1,i,82.9*,-21.3%,i
CC(Sc1nc2c(c(=O)[nH]1)CCCC2)C(=O)Nc1cc(C(F)(F)F)ccc1Cl (stereo not drawn),i,24.9,u,i
C=C(C)[C@@H](C)[C@H]1O[C@]23C[C@]4(CO2)C(CCC2[C@@]5(C)CC[C@H](O[C@@H]6OC[C@H](O)[C@H](O[C@@H]7O[C@H](CO)[C@@H](O)[C@H](O)[C@H]7O)[C@H]6O[C@@H]6O[C@@H](CO)[C@H](O)[C@H]6O)C(C)(C)C5CC[C@]24C)C3[C@@](C)(O)[C@@H]1OC(C)=O (stereo partly drawn),x,x,4.4%[20.6 µM],x
CCOC(=O)c1nnn(CC(=O)Nc2cc(C)cc(C)c2)c1C(=O)OCC,i,-7.3,1.8%,i
CCOc1ccc(NS(=O)(=O)c2ccc3[nH]cc(C(=O)NCc4ccccc4)c(=O)c3c2)cc1,i,u,-5.7%,i
SMILES,GALC G270D act,DRV1 agonist,FH mod,B2AR arrestin ag
COC(=O)CC1(O)C(=O)Nc2ccccc21 (stereo not drawn),x,x,8.7%,x
Cc1cccc(NC(=O)C2(C)Cc3ccccc3C(=O)O2)c1 (stereo not drawn),i,-5.1,3.4%,i
Cc1ccc(NC(=O)Nc2ccc3snnc3c2)cc1C,i,65.6*,-2.8%,i
CC(C)c1ccc2oc3nc(N)c(C(=O)O)cc3c(=O)c2c1,i,104.1*,-10.3%[53.3 µM],x
NCC(CNc1nc(Nc2cccc(NC(=O)N3CCCC3)c2)ncc1I)C(=O)c1cccs1 (stereo not drawn),x,x,-0.2%,x
CCOCCn1ccc2c(OCC(=O)Nc3cccc(F)c3)cccc2c1=O,i,76.8*,-7.4%,i
CCn1c(=O)cc(SCC(=O)NCc2ccc(C)cc2)c2ccccc21,i,69.3*,-3.1%,i
COc1ccc(NC(=O)c2c(NC(=O)c3ccncc3)sc3c2CCC(C(C)(C)C)C3)cc1 (stereo not drawn),i,65.7*,-14.2%,i
Cn1nc(-c2ccc(OCC(=O)Nc3ccccc3)cc2)c2ccccc2c1=O,i,13.4,-11.7%,i
Cc1ccc(NS(=O)(=O)c2cc3c(cc2NCCO)NC(=O)CC3)cc1C,x,x,-0.5%[53.3 µM],x
Cc1ccccc1CN1C(=O)C(O)(CC(=O)c2cccc(Br)c2)c2ccccc21 (stereo not drawn),i,-15.4,31.6µM*,i
CC(=O)c1ccc(NC(=O)CC2Oc3ccc(C)cc3NC2=O)cc1 (stereo not drawn),i,64.8*,3.5%,i
CCOc1ccc(OCC)c(Nc2nc3ccccc3c3nnc(C)n23)c1,i,-8.6,1.0%,i
O=C(Nc1ccc(S(=O)(=O)Nc2ccccc2)cc1)N1CCCC1,i,19.0,-6.5%,u
Cc1ccccc1NS(=O)(=O)c1ccc2c(c1)NC(=O)CCS2,i,42.5,-5.9%,i
CC1=C(CCC(C)O[C@@H]2O[C@H](CO)[C@@H](O)[C@H](O)[C@H]2O)C(C)(C)CC(O)C1 (stereo partly drawn),x,x,4.4%[53.3 µM],x
CCOc1ccc(C2Nc3c(C)cccc3-c3cc(C)nn32)cc1 (stereo not drawn),25.1µM*,-7.9,u,i
CC1=CC(=O)[C@]2(O[C@@H]3O[C@@H](C)[C@H](O)[C@@H](O)[C@H]3O)C=CO[C@@H](O[C@@H]3O[C@H](CO)[C@@H](O)[C@H](O)[C@H]3O)[C@H]12,x,x,-1.9%[53.3 µM],x
CCC(C)n1c(=N)c(C(=O)NC2CCCCC2)cc2c(=O)n3cc(C)ccc3nc21 (stereo not drawn),31.6µM*,5.5,-2.2%,i
COc1ccc(CCNC(=O)CSc2cn(CCNC(=O)c3cccc(C(F)(F)F)c3)c3ccccc23)cc1OC,i,104.0*,-21.6%,i
c1ccc(CN2CCC3(CCCc4ccccc43)CC2)cc1,x,-23.0,-19.2%[53.3 µM],x
CN(C)c1ccc(CNC(=O)C(Cc2ccccc2)NS(=O)(=O)c2ccc3c(c2)oc(=O)n3C)cc1 (stereo not drawn),i,94.3*,15.4%,i
CCc1ccc(NC(=O)C2CCC(CNS(=O)(=O)c3ccc4c(c3)CC(C)N4C(C)=O)CC2)cc1 (stereo not drawn),i,19.3,-4.5%,i

# Screens as filed in PubChem BioAssay.
